Experimental data: PubChem BioAssay (NCI)
The panel holds about 79,000 compounds, 15% with a hit somewhere; the sample as a whole holds those more often. Calls of active or inactive are those of the source. Rule as the data show it: active = growth inhibition above about 70%; inactive = the rest.

Tests used:
[1] = NCI Yeast Anticancer Drug Screen. Data for the rad50 strain (AID 155);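 also: 0% = growth of vehicle-only cultures of the same strain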; settings: S. cerevisiae rad50 strain growth inhibition; at 50.0 µM; hits give high values
How it was run: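 Readout: growth inhibition relative to vehicle-treated cultures. Compound exposure was carried out in a genetically defined yeast strain deficient in DNA damage repair.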

[2] = NCI Yeast Anticancer Drug Screen. Data for the mec2-1 strain (AID 157); settings: S. cerevisiae mec2-1 strain, at 50.0 µM, hits give high values
How it was run: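 Mutant yeast (mec2-1) grown with compound; growth inhibition relative to vehicle control reported.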

[3] = NCI Yeast Anticancer Drug Screen. Data for the sgs1 mgt1 strain (AID 161);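 also: 0% = growth of cultures given vehicle only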; settings: S. cerevisiae sgs1 mgt1 strain, at 50.0 µM, hits give high values
How it was run: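 This yeast growth screen uses a strain with defined DNA-repair lesions; compound-treated growth is compared with vehicle-treated growth.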

[4] = NCI Yeast Anticancer Drug Screen. Data for the cln2 rad14 strain (AID 165);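 also: 0% = growth equal to vehicle treated cultures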; settings: S. cerevisiae cln2 rad14 strain, at 50.0 µM, hits give high values
How it was run: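 Readout is yeast growth inhibition versus vehicle-treated controls, using a strain with cln2 and rad14 alterations exposed to compound.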

[5] = NCI Yeast Anticancer Drug Screen. Data for the bub3 strain (AID 167); settings: S. cerevisiae bub3 mutant strain, at 50.0 µM, hits give high values
How it was run: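 Readout: yeast growth inhibition, expressed relative to vehicle-only wells. The test organism is a mutant strain from a panel with lesions in DNA repair or checkpoint genes.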

[6] = NCI Yeast Anticancer Drug Screen. Data for the mlh1 rad18 strain (AID 175); settings: S. cerevisiae mlh1 rad18 strain growth inhibition; at 50.0 µM; hits give high values
How it was run: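 Genetically defined yeast (DNA repair-deficient) exposed to compounds; growth inhibition determined relative to vehicle.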

Measured: growth inhibition

O=C1OC(c2ccccc2)=CC1(Cc1ccccc1)Cc1ccccc1
inactive: [1] 0.2% | [2] -25.4% | [3] 4.35% | [4] -35.2% | [5] 2.6% | [6] -5.15%

Clc1ccc2oc(N3CCOCC3)nc2c1
inactive: [1] 20.6% | [2] 23.6% | [3] 22% | [4] -13.4% | [5] 15.7% | [6] 4.1%

O=C(O)CCC(=O)c1ccc2c3c1CCCC3CC2 (stereo unspecified)
inactive: [1] 52.8% | [2] 51.5% | [3] 48.5% | [4] 29% | [5] 17.2%
active: [6] 70.7%

N#CCCN(Cc1ccccc1)CN1C(=O)c2ccccc2C1=O
inactive: [1] 8.75% | [2] 5.5% | [3] 12.1% | [4] 17.9% | [5] 6.4% | [6] -10.3%

CCOc1ccccc1N1C(=O)C(=O)C(c2nc3ccccc3o2)C(=O)C1=O
inactive: [1] -8.75% | [2] 4.3% | [3] -8.4% | [4] -15.9% | [5] 2.55% | [6] -3.2%

CC(Nc1cnccn1)Nc1cnccn1
inactive: [1] -3.1% | [2] -3.55% | [3] -0.4% | [4] -23.4% | [5] -5.2% | [6] 1.05%

COC(=O)C1(F)C(=O)NC(=O)NC1OC (stereo unspecified)
inactive: [1] 35.5% | [2] 16.6% | [3] 56.4% | [4] 10.3% | [5] 11.7% | [6] 31%

CC(COc1ccccc1)OC(=O)CCl (stereo unspecified)
inactive: [1] 0.75% | [2] 5.6% | [3] -6.65% | [4] -16.9% | [5] -16.5% | [6] 27.6%

NC(=O)C(CCc1ccccc1)(CCc1ccccc1)c1ccc2ccccc2c1
inactive: [1] 19.5% | [2] 11.2% | [3] -2.85% | [4] 6.6% | [5] 29.8% | [6] 46%

CC(C)(O)C(C)(O)C#CC(C)(O)C(C)(C)O (stereo unspecified)
inactive: [1] -2.65% | [2] 1.2% | [3] 1.3% | [4] -15.2% | [5] 2.5% | [6] 6.75%

Cc1c(O)c2cccc(-c3ccccc3)c2oc1=O
inactive: [1] 5.8% | [2] 17.5% | [3] 11.1% | [4] -6.3% | [5] -4.8% | [6] 17.6%

COC(=O)c1nc(N)nc(C(=O)OC)c1C(=O)c1ccc2ccccc2c1
inactive: [1] -4.75% | [2] -13% | [3] 10.8% | [4] -2.8% | [5] 3.9% | [6] 9.4%

Brc1ccc(C2CC(c3cccc4ccccc34)=Nc3ccccc3S2)cc1 (stereo unspecified)
inactive: [1] -14.1% | [2] -2.45% | [3] -10.9% | [4] -29.2% | [5] 8.7% | [6] 18.1%

CCCCCCCCCC[N+](C)(C)CC(O)CO (stereo unspecified)
inactive: [1] -51.8% | [2] 7.9% | [3] 2.2% | [4] 9.45% | [5] -2.85% | [6] -11.3%

COc1ccc(-c2ccc(OC)cc2)cc1
inactive: [1] 2.9% | [2] -2.75% | [3] -3.8% | [4] -0.65% | [5] 21.4% | [6] 3%

CN(C)CCCOc1ccc(/C=C2/CCC/C(=C/c3ccc(OCCCN(C)C)cc3)C2=O)cc1
inactive: [1] 22.6% | [2] 14.8% | [3] 19.8% | [4] 26.1% | [5] 18.7% | [6] 3.35%

c1ccc(-c2ccc(-c3nnc(-c4ccc(-c5ccccc5)cc4)o3)cc2)cc1
inactive: [1] -0.95% | [2] -10.4% | [3] 2.7% | [4] -35.6% | [5] -2.6% | [6] -3.1%

O=S(=O)(c1ccccc1)c1ccc(CI)cc1
inactive: [1] 15.8% | [2] 19.9% | [3] 5.05% | [4] 17.4% | [5] 13.7% | [6] 9.05%

CC(NCc1cc(O)c(CNC(C)c2ccccc2)cc1O)c1ccccc1 (stereo unspecified)
inactive: [1] 4.55% | [2] 0.4% | [3] 17.1% | [4] 25.2% | [5] 12.4% | [6] 1.95%

COC(=O)C(C)CC(=O)c1ccc2ccc3cccc4ccc1c2c34 (stereo unspecified)
inactive: [1] -16.9% | [2] -18.4% | [3] -2.05% | [4] -35.4% | [5] 19.4% | [6] -4.2%

O=C(O)CCC(NC(=O)c1ccc(Nc2nc3ccc(C(F)(F)F)cc3nc2-c2ccccc2)cc1)C(=O)O (stereo unspecified)
inactive: [1] -11.5% | [2] 11.9% | [3] 4.75% | [4] -8.75% | [5] 1.25% | [6] -0.05%
